# Rows were chosen to be rich in hits. Some 9.5% of all compounds tested hit in one or more screens of this group.
# ALDH1A1 block – inhibitors of human aldehyde dehydrogenase 1A1; P00352; Purified ALDH1A1, NADH fluorescence, propionaldehyde substrate; Potency, µM (top dose mostly 75.3 µM), without a hit: at the highest dose activity, negative = inhibition, most hits filed as inhibitors; 220,000 compounds, 7.3% hits; AID 1030; active = well fitted inhibition curve with a large enough effect, not every such curve was filed as active; inconclusive = small, poorly fitted or top-dose-only effect, or another doubt; inactive = no such curve, though single readings can be large or run the other way;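 also: plate controls were no enzyme wells and a reference inhibitor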
# Tau fluor counter – counter-screen for tau fibril formation inhibitors; tau K18 P301L Alexa594 fluorescence, heparin fibrillization; Potency, µM (titrated, usually from 57.7 µM), for the others: at the top dose activity change, negative = decrease; 280,000 compounds, 0.93% hits; AID 1463; also: nearly all actives have a fitted effect of over 55% in size
#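 Human K18 P301L tau (15 uM unlabeled plus 0.24 uM Alexa 594-labeled, final) in 100 mM sodium acetate pH 7 was mixed with compound and 20 uM heparin and incubated 6 hr at 37 C.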
# Tau fibril ThT – inhibitors of human tau fibril formation, thioflavin T binding; P10636; Potency, µM (top dose mostly 57.4 µM), without a hit: top-dose activity, negative = inhibition, hits mostly inhibitors; 270,000 compounds, 2.1% hits; AID 1460; recombinant tau K18 P301L, heparin-induced fibrillization, ThT fluorescence; also: nearly all actives have a fitted effect of over 55% in size
# Target sequence (P10636 561-689 P618L limits assumed): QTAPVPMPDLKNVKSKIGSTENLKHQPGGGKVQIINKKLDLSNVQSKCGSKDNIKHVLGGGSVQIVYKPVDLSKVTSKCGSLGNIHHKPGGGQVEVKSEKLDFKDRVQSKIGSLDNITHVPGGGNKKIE
#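 Heparin-induced (20 uM) aggregation of recombinant human K18 P301L tau, 15 uM unlabeled with 0.24 uM labeled, pH 7 acetate buffer, 6 hr at 37 C with compound. Fibrils quantified by 30 uM ThT fluorescence after 1 hr ambient incubation.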
# Tau FP inhib – inhibitors of human tau fibril formation. P10636. K18 P301L tau heparin fibrillization, Alexa594 FP, 6 h. Potency, µM (series often up to 57.7 µM), inactives show at the top dose activity, negative = inhibition, most hits filed as inhibitors. 280,000 compounds, 0.39% hits. AID 1468; also: nearly all actives have a fitted effect of over 55% in size
#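 Heparin (20 uM) drove fibril formation of recombinant tau K18 P301L, 15 uM unlabeled with 0.24 uM Alexa 594 label, for 6 hr at 37 C in 100 mM sodium acetate pH 7. Fluorescence polarization (555/632 nm) read 1 hr after 30 uM ThT.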
# NPSR antagonist – blocks cAMP signaling of the human neuropeptide S receptor. Potency, µM (top dose mostly 38.3 µM), for inactives: top-dose activity change, negative = inhibition, hits mostly inhibitors. 220,000 compounds, 1% hits. CHO-NPSR cells, cAMP TR-FRET, antagonist mode. Q6W5P4; also: nearly all actives have a fitted effect of over 50% in size
# Target sequence (Q6W5P4 whole entry, looked up): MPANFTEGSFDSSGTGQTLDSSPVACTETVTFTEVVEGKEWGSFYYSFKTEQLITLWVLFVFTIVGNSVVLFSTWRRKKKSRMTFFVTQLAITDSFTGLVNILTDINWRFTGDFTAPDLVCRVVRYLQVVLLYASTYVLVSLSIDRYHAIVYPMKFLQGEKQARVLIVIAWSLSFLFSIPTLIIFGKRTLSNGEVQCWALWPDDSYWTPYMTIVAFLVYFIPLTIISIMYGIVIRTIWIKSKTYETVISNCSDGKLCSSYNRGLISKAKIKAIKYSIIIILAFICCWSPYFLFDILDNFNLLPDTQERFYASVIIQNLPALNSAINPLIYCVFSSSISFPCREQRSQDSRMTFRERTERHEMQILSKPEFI
# HPGD block – HPGD (human) dehydrogenase inhibition. P15428. purified HPGD, NADH fluorescence kinetic, PGE2 substrate. Potency, µM, inactives show at the highest dose activity change, negative = inhibition, actives largely listed as inhibitors. 150,000 compounds, 4.3% hits. AID 894; active = well fitted inhibition curve with a large enough effect, not every such curve was filed as active; inconclusive = small, poorly fitted or top-dose-only effect, or another doubt; inactive = no such curve, though single readings can be large or run the other way
# Target sequence (P15428 whole entry, looked up): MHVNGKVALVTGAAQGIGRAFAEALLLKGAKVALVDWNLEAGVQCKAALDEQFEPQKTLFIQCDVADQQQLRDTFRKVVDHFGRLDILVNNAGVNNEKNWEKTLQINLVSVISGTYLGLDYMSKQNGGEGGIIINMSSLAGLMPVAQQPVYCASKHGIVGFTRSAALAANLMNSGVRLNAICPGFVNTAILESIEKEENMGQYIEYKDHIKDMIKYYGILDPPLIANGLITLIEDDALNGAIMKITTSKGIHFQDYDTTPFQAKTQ
#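 NADH formation kinetics: reaction with 30 uM PGE2 and 1 mM NAD+ (final), 20 nM enzyme, Tris-HCl pH 8 with Tween 20, after 15 min compound preincubation at room temperature. Fluorescence change, last versus first of five reads.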
# Active calls of the source: *; ? = inconclusive; / = no result shown; [ ] = dose if it differs, or a comment. Unless noted, calls follow the shape of the dose curve; as a rule, active = well fitted curve in the direction sought with a large enough effect; inconclusive = small, poorly fitted or top-dose-only effect, or another doubt; inactive = no such curve, though single readings can be large; an effect the other way counts as inactive or inconclusive. Unless noted, % is scaled to controls: 0 for no effect and ±100 for the full control effect; potency is read from the fitted curve at half-maximal effect.
SMILES,ALDH1A1 block,Tau fluor counter,Tau fibril ThT,Tau FP inhib,NPSR antagonist,HPGD block
CN(Cc1ccccc1)C(=O)c1nc2ccccn2c1CNCCOc1cccnc1,25.1µM*,-2.9%,-3.4%,-1.0%,5.6%,/
CCN(CC)S(=O)(=O)c1cccc(NC(=O)COC(=O)C2CC3C=CC2C3)c1 (stereo unspecified),?,-26.2%,2.4%,6.3%,-16.3%,/
CCOC(=O)c1sc(NC(=O)Nc2ccccc2Cl)cc1C,-0.7%,8.91µM*[quencher],-8.0%,?,-44.6%,-30.0%
Cc1ccc(CSCCNS(=O)(=O)c2ccc(C)cc2)cc1,10µM*,-17.6%,-6.8%,14.8%,6.5%,-8.4%
O=C(CSc1ncnc2c1oc1ccccc12)N1CCc2ccccc2C1,-3.4%,-2.5%,-15.2%,5.0%,-23.4%[46.1 µM],3.98µM*
C=CCN(CC=C)C(=S)NC(=O)Cc1cccc2ccccc12,18.9µM*,?,?,-1.1%,?,/
O=C(NC1CC1)c1sc2cc([N+](=O)[O-])ccc2c1Cl,6.7%,-14.8%,?,4.9%,8.1%,25.1µM*
CC1(C)OC(=O)C(=CNCC(O)c2ccccc2)C(=O)O1 (stereo unspecified),11.2µM*,0.3%,-6.5%,0.0%,2.4%[46.1 µM],-18.3%
CCOC(=O)c1ccc(NS(=O)(=O)c2cc(-c3nnnn3C(C)C)ccc2OC)cc1,2.82µM*,-20.0%,-14.8%,-1.3%,-9.4%[46.1 µM],-22.1%
CC[C@@H](C)[C@H](NC(=O)OC(C)(C)C)c1nnc(S(=O)(=O)Cc2cc(C)ccc2C)o1,3.8%,-1.3%,13.8%,6.7%,10µM*,/
O=C(Nc1ccc(Cl)cc1)c1ccc2nsnc2c1,-6.2%,-18.2%,?,-8.6%,-7.8%,/
Oc1ccc(-c2csc(Nc3ncccn3)n2)c(O)c1,21.2%,?,?,?,-2.3%,/
COc1ccccc1C(=O)N/C(=C\c1ccc(Br)cc1)C(=O)NCC(=O)O,5.4%,-0.9%,-2.5%,-4.5%,13.2%,-1.0%
C=CCn1c(O)c(N=NC(=S)Nc2ccccc2F)c2cc(S(=O)(=O)N3CCOCC3)ccc21,?,?,-14.9%,?,-33.7%,/
O=C1C(NS(=O)(=O)c2cccs2)=C(N2CCN(c3ccccc3)CC2)C(=O)c2ccccc21,3.55µM*,?,6.31µM*,?,-24.3%[46.1 µM],-25.0%
Cc1ccc2nc(NC(=O)CSc3nccn3Cc3ccc(F)cc3)sc2c1,/,-29.1%,0.1%,-1.4%,/,/
COc1ccccc1C1CC(c2c(-c3ccccc3)c3cc(Cl)ccc3[nH]c2=O)=NN1S(C)(=O)=O (stereo unspecified),?,?,-10.6%,-13.8%,?,?
Cc1ccc(N2CCN(c3ccc(NCc4nc5ccccc5n4C)cc3)CC2)cc1,?,?,2.51µM*,-14.0%,-21.5%,?
Cc1ccc2nc(-c3cccc(NC(=O)c4cccc5ccccc45)c3)oc2c1,/,-29.0%,-5.0%,?,/,/
COC(=O)c1ccc(CSc2nnnn2-c2ccccc2)o1,7.08µM*,6.3%,-1.1%,-1.8%,-5.4%[46.1 µM],-21.1%
Nc1cccc(Nc2ccccc2)c1,-5.2%,?,?,6.4%,-7.5%,/
Cc1ccccc1CC1S/C(=N/N=C/c2ccco2)NC1=O (stereo unspecified),/,-1.1%,/,-8.9%,-7.7%,/
O=C1C(c2ccnc3ccccc23)=C(O)c2ccccc21,-2.3%,3.2%,?,-1.3%,0.7%[46.1 µM],-22.2%
O=[N+]([O-])c1ccc(Sc2cccc[n+]2[O-])c2nonc12,2.24µM*,12.6µM*[quencher],5.01µM*,?,?,/
CCCCCCN(C(=O)CCCCCN1C(=O)NC(C2CCCCC2)C(C(=O)OCc2ccccc2)=C1C)C(C(=O)NCCCC)c1ccc(OCC(=O)OC)c(C(=O)OC)c1 (stereo unspecified),28.2µM*,0.1%,-12.2%,1.6%,/,-15.8%
SMILES,ALDH1A1 block,Tau fluor counter,Tau fibril ThT,Tau FP inhib,NPSR antagonist,HPGD block
CCN(CC)S(=O)(=O)c1ccc2c(c1)nc(SCC(N)=O)n2-c1ccc(OC)cc1,?,-17.9%,-8.0%,5.3%,?,22.4µM*
Cc1cc2ccccc2n1CCNC(=O)c1ccc(Br)cc1,/,?,?,-2.7%,/,/
O=C(Nc1cccc(S(=O)(=O)N2CCCCC2)c1)Nc1ccc(Cl)cc1Cl,-6.8%,?,13.9%,14.1µM*,?,-5.2%
Cc1cc(O)c(C(C)C)cc1N=Cc1cc([N+](=O)[O-])ccc1O,-10.7%,?,3.55µM*,7.08µM*,2.9%,/
CCc1ccc(NC(=O)Cn2c(=O)n(-c3cc(OC)c(OC)c(OC)c3)c(=O)c3ccccc32)cc1,/,-2.5%,3.3%,?,/,/
N#CC(C(=O)c1ccccc1)=C1SCCS1,14.1µM*,-12.4%,-4.6%,-4.5%,-9.9%,/
O=C1c2ccccc2C(=O)C1c1ccnc2ccccc12,3.2%,-7.3%,1.78µM*,-3.9%,9.6%[46.1 µM],1.9%
S=c1[nH]nc(C2CCCCC2)n1/N=C/c1ccncc1,-7.7%,3.2%,3.3%,4.2%,10.6%,/
Cc1cc(C)cc(NC(=O)Cn2c(SCc3cc(C)ccc3C)nc3ccncc32)c1,6.0%,?,-12.0%,?,-20.9%,-17.7%
COc1ccc2[nH]cc(/C=N/NS(=O)(=O)c3ccc(C)cc3)c2c1,/,12.6µM*[quencher],?,15.3%,-7.6%,/
Cc1cc(O)c2c(c1O)C(=O)C(O)=C(O)C2=O,?,?,12.6µM*,17.8µM*,/,?
COc1ccc(-c2cc(C(F)(F)F)nc(SCC(=O)NCc3ccc(Cl)cc3)n2)cc1,/,-8.9%,10.4%,?,/,/
CC(=O)OCC1OC(C#Cc2ccccc2)C=CC1O (stereo unspecified),6.8%[13.5 µM],-9.4%[11.6 µM],-2.0%[11.5 µM],-9.2%[11.6 µM],/,/
CC(C)(CCl)C(=O)Nc1ccnc(-c2ccncc2)n1,1.9%,-4.7%,-3.6%,0.6%,12.0%,/
C[C@@H](C(=O)Nc1nc(-c2ccccn2)cs1)N1C(=O)C2CCCCC2C1=O (stereo partly specified),12.6µM*,-18.7%,?,-11.1%,-6.4%[46.1 µM],25.1µM*
CCCCOC(=O)c1ccc(NC(=S)NC(=O)c2c(Cl)cnn2CC)cc1,3.55µM*,-14.4%,?,-0.5%,-21.2%[46.1 µM],-18.6%
